HCMV antiviral = blocks human cytomegalovirus replication; HFF cells, HCMV-luciferase reporter, 72 h; stronger effect = lower value; activity change, negative = inhibition, % at 57.5 µM; hit rate 4.5% among 410,000; in the data active means activity change below about -60%; inconclusive means no clear call, values can overlap the other calls; inactive means above about -39%
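Luciferase read-out from HCMV-luciferase-infected HFFs (MOI 1 PFU/cell) 72 h post infection at 37C; compounds added after 16 h cell attachment; activity normalized between buffer-only basal and Salinomycin (10uM) inhibitor controls.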
HCV inh = blocks hepatitis C virus; Huh7.5.1 HCVcc-Cre infection, luciferase reporter, 44 h; Potency, µM (titrated, usually from 41.8 µM), for inactives: at the highest dose activity change, negative = inhibition, most hits filed as inhibitors; hit rate 3.4% among 340,000; further: potency means the concentration at half of the fitted maximal effect
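A cell-based infection assay in which seeded cells (1,000 per well) receive test compound after 4 h, are inoculated with HCVcc-Cre at approximately 0.5 moi, and are incubated 44 h before luminescence detection.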
Pf growth 96h = inhibits malaria parasite growth, 96 h; P. falciparum luciferase reporter growth, 96 h; Potency, µM (top dose mostly 28.7 µM), for inactives: top-dose activity change, negative = inhibition, hits mostly inhibitors; hit rate 6.9% among 320,000; further: potency means the concentration at half of the fitted maximal effect
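Infected RBCs, 2% Hct / 0.05% parasitemia final; luciferase-reporter P. falciparum; cpd 96 h, 37 C, 5% CO2; luciferase detection reagent; luminescence.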
Pf growth 48h = P. falciparum growth inhibition at 48 hours (one generation) | hit rate 5.9% among 310,000 | Potency, µM (series often up to 28.7 µM), for the others: at the top dose activity change, negative = inhibition, usual class: inhibitors | P. falciparum luciferase growth in erythrocytes, 48 h; further: potency means the concentration at half of the fitted maximal effect
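Parasite viability was followed by luminescence of a genomically integrated firefly luciferase. Cultures held 0.1% parasitemia at 2% hematocrit (final), incubated under 5% CO2 at 37 C.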
Numbers without * were called inactive; ? = inconclusive; nt = no result given. Only some compounds are listed: those with a hit (about 13% of all), similar ones and a draw of the others. Unless noted, the call rests on the fitted dose curve; in most records, active means well fitted inhibition curve with a large enough effect; inconclusive means small, poorly fitted or top-dose-only effect, or another doubt; inactive means no such curve, though single readings can be large or run the other way. On the % scale 0 is the no-effect control and ±100 the full control effect.

SMILES | HCMV antiviral | HCV inh | Pf growth 96h | Pf growth 48h
Cc1ccc2nc(-c3ccc(Cl)cc3)c(Cc3ccsc3)n2c1 | -23.5 | nt | nt | nt
CN(C)c1ccc(/C=C(/C#N)C(=O)Nc2nc3c(s2)CCN(Cc2ccccc2)C3)cc1 | -39.7 | ? | nt | nt
Cc1cc(N2CCCC2=O)ccc1S(=O)(=O)NCCOc1ccccc1 | -68.0* | ? | ? | -7.2%
COc1ccc(S(=O)(=O)N2CCC(C(=O)Nc3ccccc3C)CC2)c2cccnc12 | ? | -12.7% | 132.1% | nt
CN(CC(O)COC(c1ccccc1)c1ccccc1)C1CCCCC1 (configuration not stated) | ? | -14.1% | ? | ?
CCCc1nc(SCC(=O)N2CCOCC2)c2c(C)c(C)sc2n1 | -77.7* | 0.7% | -1.1% | -5.0%
Cc1cc(C)n(-c2nc(NCCC(C)C)c3c4c(sc3n2)COC(C)(C)C4)n1 | -95.7* | -4.6% | 3.7µM* | nt
COc1ccc(NS(=O)(=O)c2ccc(NS(=O)(=O)c3ccc4c(c3)OCCO4)cc2)cc1 | 17.8 | nt | nt | nt
Cc1cc(C)n2nnnc2c1C#N | -11.1 | 2.1% | 13.1µM* | 18.2%
CCC(=O)N1CCc2cc(S(=O)(=O)NC(C(=O)NCCc3ccc(Cl)cc3)C(C)C)ccc21 (configuration not stated) | -0.9 | nt | nt | nt
O=C1NCC(O)=C1C=Nc1ccccc1O | -28.7 | -25.8% | ? | 10.4µM*
O=S(=O)(c1ccc2nc(-c3ccco3)c(-c3ccco3)nc2c1)N1CCOCC1 | 46.0 | -23.4% | -0.5% | 11.7µM*
COc1ccc(C(=O)c2cn[nH]c2-c2ccc(C)cc2O)cc1 | 13.7 | 2.8% | -8.1% | -13.2%
COc1ccccc1C1C2CCCCC2(O)CCN1CC(=O)Nc1ccccc1 (configuration not stated) | -26.7 | 9.4% | ? | ?
COc1cc(C(=O)NCCCc2nc3ccccc3n2CC(C)C)cc(OC)c1OC | 7.7 | nt | nt | nt
OC(CN1c2ccccc2Sc2ccccc21)Cn1nnc2ccccc21 (configuration not stated) | 17.4 | ? | ? | 4.65µM*
COc1ccc(Cn2nnnc2C(C(C)C)N2CCN(c3ccccc3OC)CC2)cc1 (configuration not stated) | -27.1 | ? | 15.1% | 4.65µM*
O=S1(=O)N[C@@H](Cc2ccccc2)COc2cc(N3CCN(Cc4ccccc4F)CC3)ccc21 | -8.7 | nt | nt | nt
CNc1nc(Nc2ccc(C)cc2C)c2sccc2n1 | -62.5* | nt | nt | nt
CC(=O)N1c2ccc(S(=O)(=O)N3CCC(C(=O)Nc4cccc(C)n4)CC3)cc2CC1C (configuration not stated) | -86.7* | 1.26µM* | 37.2% | ?
COC(=O)[C@@]1(Cc2ccc(F)cc2)[C@H]2c3cc(C(=O)N4CCCC4)n(CCSCCO)c3C[C@H]2CN1C(=O)c1ccccc1 | -16.7 | nt | nt | nt
COc1ccc([N+](=O)[O-])cc1Nc1ncnc2ccccc12 | -61.9* | ? | ? | 14.6%
Cn1cc([N+](=O)[O-])c(C(=O)Nc2nccs2)n1 | -96.1* | ? | -1.3% | 12.5%
Cc1ccc(NC(=O)CC(=O)Nc2ccc(C)c(C)c2)cc1C | 22.4 | -12.4% | 6.3% | 26.2%
COc1ccccc1NC(=O)C(=O)NCC(c1cccnc1)N1CCc2ccccc2C1 (configuration not stated) | 8.3 | nt | nt | nt
SMILES | HCMV antiviral | HCV inh | Pf growth 96h | Pf growth 48h
CCOC(=O)N1CCN(C(=O)C2CC(c3cc(OC)ccc3OC)=NO2)CC1 (configuration not stated) | 7.5 | -5.9% | ? | ?
CCOc1ccccc1C(=O)N1CCc2cc(OC)c(OC)cc2C1COc1ccc(OC)cc1 (configuration not stated) | 22.9 | nt | nt | nt
Cc1ccccc1CCNC(=O)C1CCC(=O)N(CCc2cccc(F)c2)C1 (configuration not stated) | 44.2 | 1.0% | 2.4% | -17.8%
CCCSc1ncc(Cl)c(C(=O)Nc2c(C(=O)Nc3ccc(C)cc3)oc3ccccc23)n1 | 12.2 | nt | nt | nt
CCc1cc2c(CN3CCN(CCO)CC3)cc(=O)oc2cc1O | 13.8 | -11.3% | ? | 13.1µM*
O=C(O)c1cc(-c2ccc(C(F)(F)F)cc2)nc2n[nH]c(-c3ccccc3)c12 | 28.1 | nt | nt | nt

From PubChem
